# From PubChem BioAssay
# Values joined by “and” are separate entries in the source; they are usually repeats but may differ in a detail not shown here. Equal entries are not always repeated. Active and inactive are the calls of the source. Rule as the data show it, unless noted: active = inhibition above about 80%; inactive = the rest.
# Assays:
# [1] = LFS_MB_P medulloblastoma growth inhibition, cell-based, chromothripsis tumors, cisplatin or BGB combos (AID 1671449); settings: LFS_MB_P medulloblastoma cells;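 also: cells exposed for 96 hours; 0% = vehicle DMSO and 100% = killing by high DMSO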
# [2] = HDN33 neuroblastoma growth inhibition, cell-based, chromothripsis tumors, cisplatin or BGB combos (AID 1671450); settings: HDN33 neuroblastoma cells, stronger effect = higher value;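 also: cells exposed to compound for four days; 0% = vehicle DMSO and 100% = cell killing by high DMSO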
# [3] = ICB984 medulloblastoma cell growth inhibition, synergistic combos for chromothripsis tumors, cisplatin or BGB combos (AID 1671451; call rule not given here;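 also: cells exposed for 96 hours before readout; 0% = vehicle DMSO and 100% = killing by high DMSO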); settings: ICB984 medulloblastoma cells, drug combinations, stronger effect = higher value
# [4] = LFS_MB_1R medulloblastoma cell growth inhibition, synergistic combos for chromothripsis tumors, cisplatin or BGB combos (AID 1671452); settings: LFS_MB_1R medulloblastoma cells, stronger effect = higher value;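 also: cells exposed for 96 hours before readout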
# [5] = HTB85 osteosarcoma cell growth inhibition, synergistic combos for chromothripsis tumors, BGB or cisplatin IC20 combos (AID 1671453); settings: HTB85 osteosarcoma cells, drug combinations, stronger effect = higher value;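 also: cells exposed for 96 hours before readout; 0% = vehicle DMSO and 100% = high DMSO killing control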
# [6] = CRL2098 osteosarcoma cell growth inhibition, synergistic combos for chromothripsis tumors, BGB or cisplatin IC20 combos (AID 1671454); settings: CRL2098 osteosarcoma cells, drug combinations, stronger effect = higher value;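 also: cells exposed for 96 h before readout; 0% = vehicle DMSO and 100% = killing by high DMSO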
# [7] = HD-MB03 medulloblastoma cell growth inhibition, synergistic combos for chromothripsis tumors, BGB or cisplatin IC20 combos (AID 1671455; in the data active = inhibition above about 83%;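 also: 0% = vehicle DMSO and 100% = high DMSO as cytotoxic control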); settings: HD-MB03 medulloblastoma cells, stronger effect = higher value
# [8] = UWB1.289 ovarian carcinoma cell growth inhibition, synergistic combos for chromothripsis tumors, BGB or cisplatin combos (AID 1671456); settings: UWB1.289 ovarian carcinoma cells, stronger effect = higher value;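 also: cells exposed to compound for four days; 0% = vehicle DMSO and 100% = killing by high DMSO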
# [9] = LFS_MB_2R medulloblastoma cell growth inhibition, synergistic combos for chromothripsis tumors, cisplatin combos (AID 1671457); settings: LFS_MB_2R medulloblastoma cells, stronger effect = higher value;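 also: cells exposed to compound for four days before readout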
# [10] = MDA-MB-436 breast carcinoma cell growth inhibition, synergistic combos for chromothripsis tumors, BGB or cisplatin combos (AID 1671458; call rule not given here;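 also: cells exposed for 96 hours; 0% = vehicle DMSO and 100% = killing by high DMSO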); settings: MDA-MB-436 breast carcinoma growth inhibition, drug combinations, stronger effect = higher value
# [11] = UWB1.289_BRCA1 ovarian cancer growth, cell-based, BGB or cisplatin combinations (AID 1671459); settings: UWB1.289 BRCA1 ovarian carcinoma, drug combinations, stronger effect = higher value
# [12] = human astrocyte viability loss, single and combined drugs, cytotoxicity control for chromothriptic childhood tumor combination screen, cell-based, BGB or cisplatin IC20 combos (AID 1671460); settings: Human astrocytes, drug combinations, stronger effect = higher value;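 also: cells exposed to compounds for 96 hours before viability readout; 0% = vehicle and 100% = killing control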
# [13] = growth inhibition of BT084 medulloblastoma cells, cell-based, ICGC_MB145, cisplatin and BGB IC40 combos (AID 1671461); settings: drug combinations, stronger effect = higher value;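 also: cells exposed to drugs for 96 hours; 0% = vehicle DMSO and 100% = high DMSO full killing control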
# [14] = growth inhibition of RCMB18 medulloblastoma cells, cell-based, cisplatin and BGB IC40 combos (AID 1671462); settings: stronger effect = higher value;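 also: cells exposed to compound for four days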
# [15] = growth inhibition of CRL1545 osteosarcoma cells, cell-based, cisplatin and BGB IC20 combos (AID 1671464); settings: stronger effect = higher value;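 also: cells exposed to compound for 96 hours before readout; 0% = vehicle DMSO and 100% = high DMSO killing control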
# [16] = measured here: combination with BGB IC40, at 0.05 µM
# [17] = measured here: with BGB IC20 combination, at 0.5 µM
# [18] = measured here: with cisplatin IC20 combination, at 0.5 µM
# [19] = measured here: combination with cisplatin, at 0.5 µM
# [20] = measured here: combination with cisplatin, at 5 µM
smiles,measurement,setting,value
Nc1cc(F)ccc1NC(=O)/C=C/c1cnn(C/C=C/c2ccccc2)c1,inhibition,"[1]; at 0.5 µM, stronger effect = higher value",19.7% (inactive) and -29.8% (inactive)
same,inhibition,"[1]; measured here: combination with BGB IC20, at 0.005 µM",-27.4% and -4.91%
same,inhibition,"[1]; measured here: combination with BGB IC40, at 0.005 µM",89.6% and -23%
same,inhibition,[1]; [16],10.4% and 0.325%
same,inhibition,"[1]; measured here: combination with cisplatin, at 0.5 µM, stronger effect = higher value",-17.2% and -44.8%
same,inhibition,"[1]; measured here: combination with cisplatin, at 5 µM, stronger effect = higher value",-14.4% and -23.8%
same,inhibition,"[2]; BGB combo, at 5 µM",-55.4% and -3.94%
same,inhibition,[2]; at 0.5 µM,-46.1% (inactive) and -1.14% (inactive)
same,inhibition,"[2]; cisplatin combo, at 5 µM",-62.1% and 12.2%
same,inhibition,[2]; [17],-50.1% and 0.078%
same,inhibition,[2]; [18],-34.6% and -2.05%
same,inhibition,"[2]; single agent, at 5 µM",-50.8% and -2.21%
same,inhibition,"[3]; BGB IC20 combo, at 0.005 µM",-16.5% and -7.2%
same,inhibition,"[3]; BGB IC40 combo, at 0.005 µM",-16% and 5.39%
same,inhibition,"[3]; BGB IC40 combo, at 0.05 µM",-9.88% and 2.13%
same,inhibition,[3]; at 0.5 µM,-33.8% (inactive) and -9.71% (inactive)
same,inhibition,"[3]; cisplatin combo, at 0.05 µM",-15.5% and -1.74%
same,inhibition,"[3]; cisplatin combo, at 0.5 µM",-45.9% and -17.3%
same,inhibition,"[3]; cisplatin combo, at 5 µM",-20.4% and -41.2%
same,inhibition,"[3]; measured here: 5 uM single agent, at 5 µM",-25.9% and -12.4%
same,inhibition,[4]; at 0.5 µM,-30.2% (inactive) and -13.5% (inactive)
same,inhibition,[4]; [16],-20% and -25.7%
same,inhibition,[4]; [19],-51.6% and -12%
same,inhibition,[4]; [20],-19.1% and 0.402%
same,inhibition,[5]; at 0.5 µM,-30% (inactive) and 0.99% (inactive)
same,inhibition,"[5]; measured here: with BGB IC20, at 0.5 µM",-21.5% and 1.42%
same,inhibition,"[5]; measured here: with BGB IC20, at 5 µM",-17.1% and -19.7%
same,inhibition,"[5]; measured here: with cisplatin IC20, at 0.5 µM",-35.4% and -2.87%
same,inhibition,"[5]; measured here: with cisplatin IC20, at 5 µM",19.9% and 1.46%
same,inhibition,"[5]; single agent, at 5 µM",-33.7% and -0.677%
same,inhibition,[6]; at 0.5 µM,-90.2% (inactive) and -24% (inactive)
same,inhibition,"[6]; measured here: combination with BGB at IC20, at 0.5 µM",-110% and -20.4%
same,inhibition,"[6]; measured here: combination with cisplatin at IC20, at 0.5 µM",-83.6% and -21.7%
same,inhibition,[7]; at 0.5 µM,-17.4% (inactive) and -5.34% (inactive)
same,inhibition,"[7]; measured here: combo with BGB at IC20, at 0.5 µM",-11.2% and -7.19%
same,inhibition,"[7]; measured here: combo with cisplatin at IC20, at 0.5 µM",-20.1% and 0.566%
same,inhibition,[8]; at 0.5 µM,-10.9% (inactive) and -4.29% (inactive)
same,inhibition,"[8]; measured here: inhibition with BGB combination, at 0.05 µM",-7.43% and -5.9%
same,inhibition,"[8]; measured here: inhibition with cisplatin combination, at 0.05 µM",-31.6% and -3.68%
same,inhibition,[9]; at 0.5 µM,-20.7% (inactive) and -11.8% (inactive)
same,inhibition,[9]; [19],-25.8% and -7.04%
same,inhibition,[9]; [20],-6.14% and -2.99%
same,inhibition,[10]; at 0.5 µM,-30.9% (inactive) and -9.97% (inactive)
same,inhibition,"[10]; measured here: BGB combination, at 0.5 µM",-13.1%
same,inhibition,"[10]; measured here: BGB combination, at 5 µM",-3.22% and -1.12%
same,inhibition,"[10]; measured here: cisplatin combination, at 0.5 µM",-59.9% and -6.82%
same,inhibition,"[10]; measured here: cisplatin combination, at 5 µM",8% and 15.6%
same,inhibition,"[11]; BGB combination, concentration series, at 5 µM",-29.7% and 12%
same,inhibition,[11]; at 0.5 µM,-22.5% (inactive) and -3.56% (inactive)
same,inhibition,"[11]; cisplatin combination, concentration series, at 5 µM",-4.42% and 12.4%
same,inhibition,[12]; at 0.5 µM,2.29% (inactive) and 8.32% (inactive)
same,inhibition,"[12]; measured here: combo with BGB IC20, at 0.5 µM",16.9% and 12.5%
same,inhibition,"[12]; measured here: combo with cisplatin IC20, at 0.5 µM",-7.65% and 10.5%
same,inhibition,[13]; at 0.5 µM,-9.17% (inactive) and 0.933% (inactive)
same,inhibition,"[13]; cisplatin combination, at 0.5 µM",-6.82% and -1.46%
same,inhibition,"[13]; cisplatin combination, at 5 µM",-105% and 25.2%
same,inhibition,"[13]; measured here: BGB IC40 combination 0.05 uM, at 0.05 µM",-19.8% and -24.1%
same,inhibition,"[13]; single agent, at 5 µM",-7.33% and 11.8%
same,inhibition,[14]; at 0.5 µM,2.62% (inactive) and -10.6% (inactive)
same,inhibition,"[14]; cisplatin combo, at 5 µM",-19.2% and 26.8%
same,inhibition,"[14]; measured here: BGB IC40 combination, at 0.05 µM",-14.2% and 7.18%
same,inhibition,[14]; [19],9.23% and 6.5%
same,inhibition,"[14]; single agent, at 5 µM",5.68% and -6.78%
same,inhibition,[15]; at 0.5 µM,-28.2% (inactive) and -6.93% (inactive)
same,inhibition,[15]; [17],-50.8% and -4.55%
same,inhibition,[15]; [18],-18.7% and -8.13%
same,inhibition,"[15]; single agent, at 0.05 µM",-48.6% and -13.2%
same,inhibition,"[15]; single agent, at 5 µM",23.9% and 22.7%
